The values that follow come from PubChem BioAssay.

This assay is described as follows: Plasmodium falciparum growth inhibition, primary screen, strain 3D7, DAPI fluorescence, 100 nL (AID 1184).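 Further: parasites grown inside human red blood cells in medium with human serum.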 The conditions noted are these: P. falciparum 3D7 growth, 3 d, higher = more signal.
`O=C(O)[C@@H]1[C@@H]2C(=O)N(c3ccccc3)C(=O)[C@@H]2C[C@@H]1Sc1ccccc1`: the z-score came to 0.0183.
Compound `CCOC(=O)C1=CC[C@@H](c2ccccc2F)N(S(=O)(=O)c2ccc(C)cc2)[C@H]1c1ccccc1` displayed a z-score of -2.02.
`C=CCN1Cc2ccccc2[C@@H]2OC(c3ccc(OCCCO)cc3)=N[C@]2(CC=C)C1=O` yielded a z-score of -2.08.
To `O=C(NCCN1CCOCC1)[C@@H]1c2ccccc2C(=O)N(C2Cc3ccccc3C2)[C@H]1c1ccc(CO)cc1` belongs -0.98; to `C=CCC(OC(C)=O)[C@@H]1[C@@H](N(Cc2cccc3ccccc23)C(=O)Cc2ccc(OC)cc2)c2cc(OCCCO)ccc2N1C(=O)c1ccc(-c2ccccc2)cc1` (stereo partly specified), -2.3; to `CC(C)[Si](C#CCCCC#N)(O[C@H](c1ccccc1)c1cn(Cc2ccccc2)nn1)C(C)C`, 0.559.
With `NCCCCCCNC(=O)[C@@H]1C[C@@H]2C(=O)N[C@@H](CCCCN)C(=O)N2[C@@H]1c1ccc(O)cc1` the figure was -0.978.
To `CCN(CC)c1ccc(N2CC=CC34O[C@@H]5/C=C\CCCOC(=O)C5[C@H]3C(=O)N(C(C)CO)[C@@H]4C2=O)cc1` (stereo partly specified) belongs 0.226.
`CC(C)N1C(=O)C[C@@](C(=O)O)(c2ccc([N+](=O)[O-])cc2)[C@H]1c1ccc(CO)cc1`: the z-score is -0.352.
With `CN(C)C(=O)[C@@]1(Cc2ccccc2)N=C(c2ccc(OCCCO)cc2)O[C@H]1c1ccccc1` the figure was -1.58; with `Cc1ccc(S[C@]2(C(=O)NC(C)C)CC(=O)N(Cc3cc(C(F)(F)F)cc(C(F)(F)F)c3)[C@@H]2c2ccc(CO)cc2)cc1`, -0.938; with `COCC(=C=CC[C@H](O)c1ccc(CO)o1)CCO`, 1.08.
With `CCCCCN1CC=CC23O[C@@H]4/C=C\CCCOC(=O)C4[C@H]2C(=O)N(C(C)CO)[C@@H]3C1=O` (stereo partly specified) the figure was 0.266; with `COc1ccc([Si](C)(C)[C@@H]2[C@@H](CCO)O[C@]3(C(=O)N(Cc4cccc(NC(=O)[C@H](C)O)c4)c4ccccc43)[C@H]2C)cc1`, -2.69; with `Cc1ccc(S[C@]2(C(=O)NCc3ccccc3)CC(=O)N(C3CCCCC3)[C@@H]2c2ccc(CO)cc2I)cc1`, -2.17.
With `CC(C)c1ccc(NN2C(C(O)c3ccc(F)cc3)C=CC3C(=O)N(c4ccccc4)C(=O)C32)cc1` (stereo unspecified) the figure was -0.344; with `COC(=O)[C@@]1(Cc2ccccc2)[C@H]2c3cc(C(=O)N4CCCC4)n(CCc4ccccn4)c3C[C@H]2CN1C(=O)c1ccccc1`, -1.25.
`CCCN1C(=O)[C@]2(Cc3ccccc31)N=C(c1ccc(OCCCO)cc1)O[C@@H]2c1ccccc1` displayed a z-score of -2.32.
Consider `O=C1[C@H]2C=C(I)[C@H](C[C@@H]2OCCOCCO)[C@@]12CO2`, for which the z-score is 0.79.
With `CCCCCCc1nc(Cc2cc(OC)c(OC)c(OC)c2)cc2c1[Si](C(C)C)(C(C)C)OC2` the figure was -2.67; with `COC(=O)C(CC#Cc1ccc2c(c1)[C@]1(C(=O)N2)[C@H](c2ccc(O)cc2)N2[C@H](c3ccccc3)[C@H](c3ccccc3)OC(=O)[C@H]2[C@@H]1C(=O)NC[C@H](O)c1ccccc1)C(=O)OC`, 0.452; with `COCCOC(=O)N1C(=O)[C@@]2(c3cc(C#CC4=CCCCC4)ccc31)[C@H](c1ccccc1OCCO)N1[C@H](c3ccccc3)[C@H](c3ccccc3)OC(=O)[C@H]1[C@@H]2C(=O)N1CCN(c2ncccn2)CC1`, -1.86.
Turning to `O[C@@H](Cc1ccccc1)[C@@H](/C=C/C1CC1)N(CC#Cc1ccccc1)Cc1ccccc1Br`, the z-score was -2.81.
Take `COc1cc2c(cc1O)C=[N+](Cc1sc3ccccc3c1Cl)CC2`: the z-score is -1.84.
To `COc1ccc(C#Cc2ccc3c(c2)[C@]2(C(=O)N3)[C@H](C(=O)O)[C@H]3C(=O)O[C@H](c4ccccc4)[C@H](c4ccccc4)N3[C@@H]2c2ccc(O)cc2)cc1` belongs -1.47.
To `Cn1cccc1C(O)C1C=CC2C(=O)N(c3ccccc3)C(=O)C2N1Nc1ccccc1` (stereo unspecified) belongs -0.255; to `Cc1ccc(F)cc1S(=O)(=O)N[C@@H]1CCN(Cc2ccc(Br)cc2)C1`, -0.999.
To `CC1CC/C=C\[C@H]2OC34C=CCN(Cc5ccccc5)C(=O)[C@H]3N(C(CO)C(C)C)C(=O)[C@@H]4C2C(=O)O1` (stereo partly specified) belongs 0.597; to `CCOC(=O)C1=C[C@@H](C(C)C)N(S(=O)(=O)c2ccc(C)cc2)[C@H]1c1ccc(C(F)(F)F)cc1`, -1.88; to `COCCCNC(=O)[C@@]1(Sc2ccc(C)cc2)CC(=O)N(C2Cc3ccccc3C2)[C@@H]1c1ccc(CO)cc1`, -1.52.
`C[N+](C)(C)CCCC[C@@H]1NC(=O)[C@@H]2C[C@H](C(=O)NCCCCCCN)[C@H](c3cccc(OCCO)c3)N2C1=O` showed a z-score of -0.133.
To `C=CCC(OC(C)=O)[C@@H]1[C@@H](N(Cc2ccc(-c3ccccc3)cc2)C(=O)c2ccc(-c3ccccc3)cc2)c2cc(OCCCO)ccc2N1C(=O)c1ccc2ccccc2c1` (stereo partly specified) belongs 0.248.
With `CC1CC/C=C\[C@H]2OC34C=CCN(C(C)C)C(=O)[C@H]3N(CCO)C(=O)[C@@H]4C2C(=O)O1` (stereo partly specified) the figure was -1.22.
To `CCCNC(=O)[C@@H]1c2ccccc2C(=O)N(Cc2ccc(OC(F)(F)F)cc2)[C@H]1c1ccc(CO)cc1` belongs -0.997.
In the case of `CC(C)NC(=O)[C@@]1(C)c2ccccc2C(=O)N(Cc2ccc(OC(F)(F)F)cc2)[C@H]1c1ccc(CO)cc1`, the z-score was -1.75.
To `COc1ccc(CCNC(=O)[C@@]2(Cc3ccccc3I)c3ccccc3C(=O)N(C3CCCCC3)[C@H]2c2ccc(CO)cc2)cc1` belongs -2.22.
